Calls of active or inactive are those of the source.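 The calls were made as follows, unless noted: active = inhibition at or above 50% at 10 µM; inactive = inhibition below 50%.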
Experiments:
[1] = inhibitors of TNFa-induced NFkB p65 translocation, primary screen, imaging, HUVEC, MLSMR starter and 10KST1 sets (AID 438;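 active = inhibition above 20% together with a positive visual image hit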;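 also: compound added about 3h40 before a 20 min TNFalpha stimulation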;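 as to inhibition: signal is the nuclear over cytoplasmic p65 intensity ratio per well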); conditions: HUVEC TNFa-induced p65 nuclear translocation; cell count: measured here: nuclei count (cytotoxicity indicator), at 2.08 µM; inhibition: at 2 µM, stronger effect = higher value, 0% TNFa-plus-vehicle, 100% no-TNFa wells
[2] = inhibitors of mutant huntingtin aggregation, primary screen, imaging, exon1htt(103Q)mCFP cells, high-content imaging (AID 483;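 active = visual image review flags a hit and inhibition of aggregation exceeds 20%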;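 also: compound exposure lasted 3 days before fixation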;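 as to nuclei count: percent of the per-plate median nuclei count of sample wells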); conditions: exon1htt(103Q)mCFP cell line, aggregate imaging, at 2 µM; inhibition of aggregation: stronger effect = higher value; nuclei count: measured here: cell count, toxicity
[3] = inhibitors of E-selectin induction by TNFa, primary screen, imaging, HUVEC, immunofluorescence, MLSMR starter and 10KST1 sets (AID 487;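 active = visually confirmed hit in the image check and inhibition above 20%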;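 as to inhibition: signal is fraction of cell area covered by stained E-selectin grains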;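 as to nuclei count: 100% = median nuclei count of all wells on the same plate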); conditions: HUVEC TNFalpha-induced E-selectin immunofluorescence imaging, at 2 µM; inhibition: stronger effect = higher value; nuclei count: measured here: cell number, toxicity
[4] = biological target: Voltage-gated potassium channel subunit beta-2 (Rattus norvegicus) (UniProt P62483); experiment: KvBeta enzyme negative modulators, primary screen, biochemical, NADPH fluorescence (AID 622;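 active = fluorescence slope higher than the sample average by over 3 SD, cut at about -0.22 in these data, passing the limit was not always enough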;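 also: slope of raw intensity against log time taken from 70 to 1610 s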); conditions: recombinant KvBeta, 4-cyanobenzaldehyde reduction, at 10 µM, stronger effect = higher value
Chain of Voltage-gated potassium channel subunit beta-2 (Rattus norvegicus) (P62483 whole entry, looked up): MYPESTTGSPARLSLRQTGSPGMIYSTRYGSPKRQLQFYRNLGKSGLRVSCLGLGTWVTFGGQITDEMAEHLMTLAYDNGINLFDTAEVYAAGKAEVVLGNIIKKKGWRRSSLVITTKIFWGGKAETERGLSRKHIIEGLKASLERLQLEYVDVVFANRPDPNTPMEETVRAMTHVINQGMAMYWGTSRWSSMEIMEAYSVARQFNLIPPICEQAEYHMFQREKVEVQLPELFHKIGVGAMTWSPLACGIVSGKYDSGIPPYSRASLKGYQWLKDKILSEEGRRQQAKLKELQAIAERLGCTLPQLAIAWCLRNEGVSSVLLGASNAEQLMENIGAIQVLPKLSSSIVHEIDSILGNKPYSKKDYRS

[5] = biological target: Voltage-gated potassium channel subunit beta-2 (Rattus norvegicus) (UniProt P62483); experiment: KvBeta positive modulators, primary screen, biochemical, NADPH fluorescence (AID 623;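 active = NADPH fluorescence slope more negative than the mean of all samples by about 3 SD, 99.7% confidence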;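 also: fluorescence intensity change per second fitted from 20 to 320 s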); conditions: Recombinant KvBeta, NADPH fluorescence decrease slope, 10 min; at 10 µM; stronger effect = lower value
[6] = biological target: Alpha-2C adrenergic receptor (Homo sapiens) (UniProt P18825); experiment: modulators of alpha2C/GIRK thallium flux, primary screen, cell-based, HEK293 alpha2C/GIRK1/2 (AID 624;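 active = fluorescence slope after compound addition differing from the mean of all screened samples at 99.7% confidence, in either direction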;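 also: slope of fluorescence ratio to pre-addition baseline per second over 15 to 24 s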); conditions: thallium flux BTC fluorescence, at 10 µM, actives lie on both sides
Chain of Alpha-2C adrenergic receptor (Homo sapiens) (P18825 whole entry, looked up): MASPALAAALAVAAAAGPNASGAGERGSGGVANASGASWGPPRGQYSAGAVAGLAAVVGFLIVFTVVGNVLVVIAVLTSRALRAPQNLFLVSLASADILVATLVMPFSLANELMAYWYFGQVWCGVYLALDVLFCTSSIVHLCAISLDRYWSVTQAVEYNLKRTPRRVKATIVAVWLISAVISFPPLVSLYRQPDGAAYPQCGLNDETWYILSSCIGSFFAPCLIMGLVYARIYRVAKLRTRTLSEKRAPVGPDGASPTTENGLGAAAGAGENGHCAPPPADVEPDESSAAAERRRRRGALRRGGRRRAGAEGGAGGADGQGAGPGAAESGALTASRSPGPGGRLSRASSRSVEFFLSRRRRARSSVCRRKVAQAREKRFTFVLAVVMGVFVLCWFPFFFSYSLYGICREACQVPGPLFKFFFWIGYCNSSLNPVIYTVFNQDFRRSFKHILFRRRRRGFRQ

[7] = inhibitors of Sendai virus-induced IRF3 signaling, primary screen, TLR/RLR signaling modifier project, cell-based, Sendai virus stimulus, luciferase, 10K MLSCN set (AID 602276); conditions: HEK293 RL24 IRF3 luciferase reporter, at 10 µM, stronger effect = higher value;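 also: firefly luciferase from ISG56 promoter only with Renilla not read in this screen; 0% = Sendai virus plus DMSO and 100% = medium plus DMSO without virus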
[8] = inhibitors of poly I:C-induced TLR3 signaling, primary screen, cell-based, poly I:C stimulus, luciferase, 10K MLSCN set (AID 602277;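 active = inhibition of the reporter signal at or above 50%; inactive = inhibition below 50%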); conditions: HEK293-TLR3 RL24 IRF3 luciferase reporter, at 10 µM, stronger effect = higher value

Row | SMILES | cell count [1] | inhibition [1] | inhibition of aggregation [2] | nuclei count [2] | inhibition [3] | nuclei count [3] | fluorescence slope [4] | NADPH fluorescence slope [5] | slope [6] | inhibition [7] | inhibition [8]
1 | CCSc1nc2ccccc2n1CCC(=O)O | 615 | -62.2% (inactive) | 1.9% (inactive) | 85.7% | -96.2% (inactive) | 111% | -0.49 (inactive) | -0.000157 (inactive) | 0.00453 (inactive) | 10.2% (inactive) | 18.3% (inactive)
2 | CC(=O)N1c2c(cc(Br)cc2S(=O)(=O)NCC2COc3ccccc3O2)CC1C (stereo not drawn) | 651 | -0.5% (inactive) | 19.1% (inactive) | 104% | -47.6% (inactive) | 116% | -0.53 (inactive) | -7.4e-05 (inactive) | 0.00624 (inactive) | 13.1% (inactive) | 10.4% (inactive)
3 | C=CCn1c(=O)c2ccccc2n2c(SC(C)C(=O)Nc3nc(-c4ccccc4)cs3)nnc12 (stereo not drawn) | 462 | 4% (inactive) | 21.8% (inactive) | 90.4% | -26% (inactive) | 107% | -0.483 (inactive) | -2.2e-05 (inactive) | 0.00616 (inactive) | 10.9% (inactive) | 34.2% (inactive)
4 | CCn1c(SCC(=O)Nc2ccccc2F)nc2c(c1=O)SC(C)C2 (stereo not drawn) | 339 | -2.2% (inactive) | -3.7% (inactive) | 104% | -2% (inactive) | 117% | -0.554 (inactive) | -3.3e-06 (inactive) | 0.00612 (inactive) | 3.68% (inactive) | 8.8% (inactive)
5 | O=C1c2ccccc2-c2ccc(C(=O)N3CCOCC3)cc21 | 623 | -4.1% (inactive) | -6.2% (inactive) | 81.1% | -103% (inactive) | 101% | -0.235 (inactive) | -1.8e-05 (inactive) | 0.00393 (inactive) | 5.8% (inactive) | -1.97% (inactive)
6 | CC1(C)Cc2c(c(=S)nc(-c3ccccc3)n2CCO)CO1 | 278 | -0.5% (inactive) | 19% (inactive) | 109% | 41.7% (inactive) | 93.9% | -0.501 (inactive) | -5.3e-05 (inactive) | 0.006 (inactive) | 8.44% (inactive) | 23.5% (inactive)
7 | CN(C)CCNc1oc(-c2ccccc2F)nc1C#N | 648 | 7.1% (inactive) | -11.1% (inactive) | 110% | -40% (inactive) | 116% | -0.062 (active) | 9.2e-06 (inactive) | 0.00579 (inactive) | 0.672% (inactive) | 34.3% (inactive)
8 | CCOC(=O)c1c(C)n(C)c2c(C)cc(O)c(OC(C)=O)c12 | 292 | -5% (inactive) | -6.8% (inactive) | 96.7% | -12.4% (inactive) | 109% | -0.467 (inactive) | -7.1e-06 (inactive) | 0.00417 (inactive) | 4.23% (inactive) | -2.25% (inactive)
9 | O=C1OC(N2CCN(c3ccccn3)CC2)c2ccccc21 (stereo not drawn) | 697 | 9.1% (inactive) | -14.4% (inactive) | 104% | 34.3% (inactive) | 88.3% | -0.633 (inactive) | -3.6e-05 (inactive) | 0.00362 (inactive) | 19.9% (inactive) | 12% (inactive)
10 | O=C(CN1C(=O)c2ccccc2S1(=O)=O)Nc1ccc(S(=O)(=O)N2CCCCCC2)cc1 | 727 | -2.6% (inactive) | -11.1% (inactive) | 99.9% | -91.2% (inactive) | 107% | -0.489 (inactive) | -5.4e-05 (inactive) | 0.00568 (inactive) | 4.06% (inactive) | 19.5% (inactive)
11 | CN(C)S(=O)(=O)Nc1ccccc1C(N)=O | 425 | -9.8% (inactive) | -9.1% (inactive) | 102% | -21.7% (inactive) | 109% | -0.355 (inactive) | -3.8e-05 (inactive) | 0.00484 (inactive) | 15.1% (inactive) | 11.7% (inactive)
12 | COc1nc(Oc2ccc(=O)n(C)n2)nc(N(C)C)n1 | 420 | 1% (inactive) | -5.2% (inactive) | 116% | -52.1% (inactive) | 110% | -0.357 (inactive) | -1.9e-05 (inactive) | 0.00579 (inactive) | 6.15% (inactive) | 12% (inactive)
13 | CCCCSc1nc(CCC)cc(=O)[nH]1 | 383 | -0.3% (inactive) | -4% (inactive) | 98.2% | 3.8% (inactive) | 116% | -0.34 (inactive) | 5.5e-06 (inactive) | 0.00636 (inactive) | 5.02% (inactive) | 2.79% (inactive)

Source: PubChem BioAssay
